Measurements: PubChem BioAssay AID1159580 (chemical genetic matrix, 2015)
Values joined by “and” are separate entries in the source; they are usually repeats but may differ in a detail not shown here. Equal entries are not always repeated. Screen size: about 5,500 compounds; about 2,000 (36%) were called active. Roughly 18% stayed inconclusive and do not appear here. Rule as the data show it: active = normalized growth mostly below about 0.91 (no sharp cut-off); inconclusive = no clear call, values can overlap the other calls; inactive = mostly above about 0.92. The list shows a part of the results.

Assay: chemical genetic growth profiling, strain panel (AID 1159580);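 also: tested at 20 µM; growth read once vehicle control cultures reached saturation at 30 °C; 1 = growth at the plate median or of vehicle wells; lower values mean less growth of the strain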
Settings: S. cerevisiae deletion strains, growth OD

Measured: normalized growth

Oc1ccc(/C=C/c2cc(O)cc(O)c2)cc1
active: locus YKL009W, strain mrt4, hits give low values 0.779 | locus YKR001C, strain vps1, hits give low values 0.692 | locus YLR262C, strain YPT6 (second series), hits give low values 0.822 | locus YLR371W, strain rom2, hits give low values 0.766 | locus YLR418C, strain cdc73, hits give low values 0.686 | locus YMR307W, strain GAS1, hits give low values 0.538 | locus YNR052C, strain pop2, hits give low values 0.833 | locus YOL147C, strain pex11, hits give low values 0.926 | locus YOR184W, strain ser1, hits give low values 0.729 | locus YPR163C, strain tif3, hits give low values 0.909 | strain wtn01, hits give low values 0.895
inactive: locus YJR043C, strain POL32, hits give low values 0.946 | locus YJR066W, strain TOR1, hits give low values 0.939 | locus YJR075W, strain HOC1, hits give low values 0.986 and 1.01 | locus YKL068W, hits give low values 0.977 | locus YKL085W, strain MDH1 (second series), hits give low values 0.982 | locus YKL085W, strain MDH1, hits give low values 0.982 | locus YKL160W, strain elf1, hits give low values 1 | locus YKL190W, strain CNB1, hits give low values 0.992 | locus YKR026C, strain gcn3, hits give low values 0.991 | locus YKR091W, strain srl3, hits give low values 0.995 | locus YLL001W, strain dnm1, hits give low values 1.01 | locus YLL026W, hits give low values 0.99 | locus YLL041C, strain sdh2, hits give low values 0.991 | locus YLR027C, strain aat2, hits give low values 0.994 | locus YLR039C, strain RIC1, hits give low values 0.87 | locus YLR058C, strain SHM2, hits give low values 0.972 | locus YLR102C, strain apc9, hits give low values 0.997 | locus YLR113W, strain HOG1, hits give low values 1.04 | locus YLR221C, strain rsa3, hits give low values 0.972 | locus YLR258W, strain gsy2, hits give low values 0.986 | locus YLR262C, strain YPT6, hits give low values 0.877 | locus YLR268W, strain sec22, hits give low values 0.894 | locus YLR320W, strain mms22, hits give low values 0.971 | locus YLR330W, strain CHS5, hits give low values 0.998 | locus YLR342W, strain FKS1 (second series), hits give low values 0.946 | locus YLR342W, strain FKS1, hits give low values 0.993 | locus YLR357W, strain rsc2, hits give low values 0.976 | locus YLR370C, strain arc18, hits give low values 1.01 | locus YLR384C, strain iki3, hits give low values 0.996 | locus YML016C, strain PPZ1, hits give low values 0.993 | locus YML032C, strain rad52, hits give low values 0.938 | locus YML120C, strain ndi1, hits give low values 0.956 | locus YML124C, strain tub3, hits give low values 0.993 | locus YMR058W, strain fet3, hits give low values 0.975 | locus YMR078C, strain ctf18, hits give low values 0.96 | locus YMR125W, strain sto1, hits give low values 0.999 | locus YMR129W, hits give low values 0.996 | locus YMR205C, strain PFK2, hits give low values 0.976 | locus YMR223W, strain ubp8, hits give low values 0.923 | locus YMR231W, strain pep5, hits give low values 1 | locus YMR263W, strain SAP30, hits give low values 0.997 | locus YNL067W, strain RPL9B, hits give low values 0.979 | locus YNL071W, strain lat1, hits give low values 0.988 | locus YNL175C, strain NOP13, hits give low values 0.958 | locus YNL183C, strain NPR1, hits give low values 0.962 | locus YNL197C, strain WHI3, hits give low values 0.966 | locus YNL209W, strain ssb2, hits give low values 0.979 | locus YNL224C, strain SQS1, hits give low values 0.974 | locus YNL233W, strain BNI4, hits give low values 0.924 | locus YNL248C, strain rpa49, hits give low values 0.983 | locus YNL250W, strain rad50, hits give low values 0.971 | locus YNL271C, strain bni1, hits give low values 0.951 | locus YNL298W, strain CLA4, hits give low values 0.92 | locus YNL307C, strain MCK1, hits give low values 0.99 | locus YNL322C, strain KRE1 (second series), hits give low values 0.998 | locus YNR049C, strain mso1, hits give low values 1.01 | locus YOL012C, strain htz1 0.774 | locus YOR001W, strain rrp6, hits give low values 0.985 | locus YOR061W, strain CKA2, hits give low values 0.995 | locus YOR069W, strain VPS5, hits give low values 0.998 | locus YOR070C, strain gyp1, hits give low values 0.986 | locus YOR080W, strain dia2, hits give low values 0.994 | locus YOR083W, strain WHI5 (second series), hits give low values 0.98 | locus YOR083W, strain WHI5, hits give low values 0.965 | locus YOR106W, strain vam3, hits give low values 0.982 | locus YOR136W, strain idh2, hits give low values 0.965 | locus YOR144C, strain elg1, hits give low values 0.963 | locus YOR231W, strain MKK1, hits give low values 0.98 | locus YOR265W, strain rbl2, hits give low values 0.985 | locus YOR270C, strain vph1, hits give low values 0.963 | locus YOR290C, strain snf2, hits give low values 0.95 | locus YOR316C, strain cot1, hits give low values 0.982 | locus YPL051W, strain arl3, hits give low values 0.983 | locus YPL055C, strain LGE1, hits give low values 0.894 | locus YPL078C, strain atp4, hits give low values 0.994 | locus YPL106C, strain sse1, hits give low values 1.02 | locus YPL240C, strain hsp82, hits give low values 0.988 | locus YPL241C, strain CIN2, hits give low values 0.985 | locus YPL256C, strain CLN2, hits give low values 0.975 | locus YPR119W, strain clb2, hits give low values 0.981 | locus YPR141C, strain kar3, hits give low values 0.973 | locus YPR167C, strain met16, hits give low values 0.978
